The values below come from PubChem BioAssay.

The term inhibition denotes the drop in the measured response relative to a control, in per cent.

A short description of assay [1]: inhibitors of TNFa-induced NFkB p65 translocation, primary screen, imaging, HUVEC, MLSMR starter and 10KST1 sets (AID 438;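 active = inhibition above 20% together with a positive visual image hit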;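 note: compound added about 3h40 before a 20 min TNFalpha stimulation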;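 for inhibition: signal is the nuclear over cytoplasmic p65 intensity ratio per well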). The conditions noted are these: HUVEC TNFa-induced p65 nuclear translocation; cell count: measured here: nuclei count (cytotoxicity indicator), at 2.08 µM; inhibition: at 2 µM, stronger effect = higher value, 0% TNFa-plus-vehicle, 100% no-TNFa wells.
Assay [2] is described as follows: reduction of polyQ htt aggregates in cells – imaging, exon1htt(103Q)mCFP cells, high-content imaging, primary screen (AID 483;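 active = visual image review flags a hit and inhibition of aggregation exceeds 20%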;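 note: compound exposure lasted 3 days before fixation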;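 for nuclei count: percent of the per-plate median nuclei count of sample wells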). The note with it: exon1htt(103Q)mCFP cell line, aggregate imaging, at 2 µM; inhibition of aggregation: stronger effect = higher value; nuclei count: measured here: cell count, toxicity.
The nature of assay [3]: endothelial E-selectin expression blockers – imaging, HUVEC, immunofluorescence, MLSMR starter and 10KST1 sets, primary screen (AID 487;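 active = visually confirmed hit in the image check and inhibition above 20%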;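 for inhibition: signal is fraction of cell area covered by stained E-selectin grains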;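 for nuclei count: 100% = median nuclei count of all wells on the same plate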). The conditions noted are these: HUVEC TNFalpha-induced E-selectin immunofluorescence imaging, at 2 µM; inhibition: stronger effect = higher value; nuclei count: measured here: cell number, toxicity.
In assay [4] the target is Voltage-gated potassium channel subunit beta-2 (Rattus norvegicus) (UniProt P62483). Put plainly: inhibitors of rat Kvbeta2 reductase activity – biochemical, NADPH fluorescence, primary screen (AID 622;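 active = fluorescence slope higher than the sample average by over 3 SD, cut at about -0.22 in these data, passing the limit was not always enough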;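 note: slope of raw intensity against log time taken from 70 to 1610 s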). The note with it: recombinant KvBeta, 4-cyanobenzaldehyde reduction, at 10 µM, stronger effect = higher value.
Chain of Voltage-gated potassium channel subunit beta-2 (Rattus norvegicus) (P62483 whole entry, looked up): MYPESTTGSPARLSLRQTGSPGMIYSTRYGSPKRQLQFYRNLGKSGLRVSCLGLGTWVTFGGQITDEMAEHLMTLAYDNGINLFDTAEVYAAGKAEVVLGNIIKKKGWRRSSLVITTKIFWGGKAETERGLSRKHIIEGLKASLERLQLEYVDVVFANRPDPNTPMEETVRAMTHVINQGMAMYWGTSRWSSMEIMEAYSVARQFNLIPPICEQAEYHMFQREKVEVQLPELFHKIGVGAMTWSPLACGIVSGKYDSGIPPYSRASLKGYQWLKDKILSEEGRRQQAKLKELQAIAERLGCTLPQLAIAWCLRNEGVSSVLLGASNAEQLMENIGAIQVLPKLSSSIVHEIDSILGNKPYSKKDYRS
For assay [5] the target is unchanged. Put plainly: enhancers of rat Kvbeta2 NADPH turnover – biochemical, NADPH fluorescence, primary screen (AID 623).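 Note: fluorescence intensity change per second fitted from 20 to 320 s.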 The note with it: Recombinant KvBeta, NADPH fluorescence decrease slope, 10 min; at 10 µM; stronger effect = lower value.
Assay [6] addresses Alpha-2C adrenergic receptor (Homo sapiens) (UniProt P18825). Put plainly: compounds altering alpha2C-coupled GIRK flux – cell-based, HEK293 alpha2C/GIRK1/2, thallium flux, primary screen (AID 624;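 active = fluorescence slope after compound addition differing from the mean of all screened samples at 99.7% confidence, in either direction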;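 note: slope of fluorescence ratio to pre-addition baseline per second over 15 to 24 s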). The conditions noted are these: thallium flux BTC fluorescence, at 10 µM, actives lie on both sides.
Assay [7] can be described thus: blockers of RIG-like receptor reporter activation – cell-based, Sendai virus stimulus, luciferase, 10K MLSCN set, TLR/RLR signaling modifier project, primary screen (AID 602276;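 active = inhibition at or above 50% at 10 µM; inactive = inhibition below 50%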;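 note: firefly luciferase from ISG56 promoter only with Renilla not read in this screen; 0% = Sendai virus plus DMSO and 100% = medium plus DMSO without virus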). The conditions noted are these: HEK293 RL24 IRF3 luciferase reporter, at 10 µM, stronger effect = higher value. Background: Reporter assays use an easily measured gene product as a stand-in for the process of interest.

Assay [8] can be described thus: TLR3 IRF3 reporter activation blockers – cell-based, poly I:C stimulus, luciferase, 10K MLSCN set, primary screen (AID 602277;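 active = inhibition of the reporter signal at or above 50%; inactive = inhibition below 50%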). The conditions noted are these: HEK293-TLR3 RL24 IRF3 luciferase reporter, at 10 µM, stronger effect = higher value.

Molecules are shown by their SMILES. Active and inactive are the calls of the source.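 Rule for the calls, unless noted: active = NADPH fluorescence slope more negative than the mean of all samples by about 3 SD, 99.7% confidence; inactive = the rest.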

Chain of Alpha-2C adrenergic receptor (Homo sapiens) (P18825 whole entry, looked up): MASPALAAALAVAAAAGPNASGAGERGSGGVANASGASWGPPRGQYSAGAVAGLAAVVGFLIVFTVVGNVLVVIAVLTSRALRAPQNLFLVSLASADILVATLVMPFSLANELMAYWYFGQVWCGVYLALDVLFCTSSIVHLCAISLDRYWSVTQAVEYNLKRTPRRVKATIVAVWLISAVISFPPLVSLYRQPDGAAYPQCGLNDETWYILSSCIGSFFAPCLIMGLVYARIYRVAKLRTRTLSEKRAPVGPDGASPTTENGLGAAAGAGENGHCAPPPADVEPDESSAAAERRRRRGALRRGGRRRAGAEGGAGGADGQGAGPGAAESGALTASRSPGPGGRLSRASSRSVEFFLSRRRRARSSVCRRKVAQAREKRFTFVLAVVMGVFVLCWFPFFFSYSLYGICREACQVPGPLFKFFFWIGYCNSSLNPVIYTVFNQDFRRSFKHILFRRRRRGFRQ

For `CCOC(=O)c1[nH]nc(N)c1NC(=O)c1ccc(Cl)cc1Cl`, in assay [1], the cell count was found to be 554. Besides, the inhibition is -4.9% (inactive) in assay [1], -238% (inactive) in assay [3], -16.4% (inactive) in assay [7] and -22.5% (inactive) in assay [8]. Besides, in assay [2], the inhibition of aggregation was 3.8% (inactive). In addition, the nuclei count was 99.2% in assay [2] and 134% in assay [3]. For the same molecule, the fluorescence slope in assay [4] was -0.456 (inactive). In addition, in assay [5], the NADPH fluorescence slope was 8.2e-05 (inactive). Besides, the slope in assay [6] is 0.00589 (inactive).
`Cc1cc(NS(=O)(=O)c2ccccc2)no1`: in assay [1], the cell count stood at 662. In addition, the inhibition in assay [1] was -5.5% (inactive); in assay [3] it was -72.8% (inactive); in assay [7], 11.7% (inactive); in assay [8] it was 28.5% (inactive). For the same molecule, the inhibition of aggregation in assay [2] was -5.5% (inactive). Further, the nuclei count in assay [2] was 97%; in assay [3], 122%. The fluorescence slope in assay [4] is -0.56 (inactive). Further, the NADPH fluorescence slope in assay [5] was -5.2e-05 (inactive). Moreover, the slope in assay [6] was 0.00728 (inactive).
Consider `O=C1CCCC2=C1C(c1ccc(Br)cc1)c1c([nH]c(=S)[nH]c1=O)N2` (centres undefined), for which, in assay [1], the cell count came out at 407. For the same molecule, the inhibition in assay [1] was -3.6% (inactive); in assay [3] it was -41.1% (inactive); in assay [7], 6.81% (inactive); in assay [8] it was 17.9% (inactive). For the same molecule, in assay [2], the inhibition of aggregation was 17.6% (inactive). Besides, the values for the nuclei count in assay [2] and in assay [3] were 103% and 109%, respectively. Further, the fluorescence slope in assay [4] is -0.378 (inactive). Also, in assay [5], the NADPH fluorescence slope is -5.8e-05 (inactive). The slope in assay [6] is 0.00391 (inactive).
As to `N#Cc1cc2c(nc1SCC(=O)N1CCCCC1)CCCC2`, the cell count in assay [1] came out at 220. Moreover, the inhibition in assay [1] was 5.5% (inactive); in assay [3], -46% (inactive); in assay [7], -26.1% (inactive); in assay [8], -20.2% (inactive). The inhibition of aggregation in assay [2] is 0.1% (inactive). Also, the nuclei count in assay [2] came out at 90.1%; in assay [3], 98.7%. Moreover, the fluorescence slope in assay [4] was -0.473 (inactive). The NADPH fluorescence slope in assay [5] was 4.2e-05 (inactive). Further, in assay [6], the slope was 0.00388 (inactive).
In the case of `Oc1ccc(-c2n[nH]c(=S)n2Cc2ccccc2)cc1`, in assay [1], the cell count was 409. For the same molecule, the inhibition in assay [1] is 9.6% (inactive); in assay [3], -75.1% (inactive); in assay [7], -8.79% (inactive); in assay [8] it was -1.56% (inactive). Moreover, the inhibition of aggregation in assay [2] was -13.1% (inactive). In addition, the nuclei count turned out to be 109% in assay [2] and 116% in assay [3]. Moreover, the fluorescence slope in assay [4] was -0.485 (inactive). For the same molecule, the NADPH fluorescence slope in assay [5] is 4.7e-05 (inactive). The slope in assay [6] is 0.00348 (inactive).
As to `CCOC(=O)C1=C(c2ccccc2)N2CCN=C2S1`, the cell count in assay [1] was determined as 507. In addition, the inhibition was -12.1% (inactive) in assay [1], -12.3% (inactive) in assay [3], 1.18% (inactive) in assay [7] and 6.97% (inactive) in assay [8]. Besides, the inhibition of aggregation in assay [2] is 18.9% (inactive). The values for the nuclei count in assay [2] and in assay [3] were 59% and 94.2%, respectively. Besides, the fluorescence slope in assay [4] was -0.521 (inactive). In addition, in assay [5], the NADPH fluorescence slope was -1.6e-06 (inactive). Further, the slope in assay [6] was 0.00413 (inactive).
On to `O=C(c1ccco1)N1CCN(c2ccc(Cl)cc2)CC1`, for which, in assay [1], the cell count was determined as 173. The inhibition in assay [1] was -5.1% (inactive); in assay [3], 12.5% (inactive); in assay [7] it was -73.4% (inactive); in assay [8], -172% (inactive). The inhibition of aggregation in assay [2] is -6.3% (inactive). The figures for the nuclei count in assay [2] and in assay [3] were 82.3% and 93%, respectively. Moreover, the fluorescence slope in assay [4] is -0.467 (inactive). Moreover, the NADPH fluorescence slope in assay [5] was 7.7e-05 (inactive). Also, in assay [6], the slope was 0.00616 (inactive).
With `Cc1cc(NS(=O)(=O)Cc2ccccc2)cc(C)c1OCC(=O)N1CCOCC1`, the cell count in assay [1] turned out to be 323. Besides, the inhibition in assay [1] is -3.3% (inactive); in assay [3], -47.7% (inactive); in assay [7] it was 14.5% (inactive); in assay [8], 10.6% (inactive). The inhibition of aggregation in assay [2] is -14.1% (inactive). Moreover, the nuclei count in assay [2] is 86.8%; in assay [3] it was 104%. Further, the fluorescence slope in assay [4] is -0.478 (inactive). Besides, the NADPH fluorescence slope in assay [5] is -4.7e-05 (inactive). Further, the slope in assay [6] was 0.00653 (inactive).
Regarding `CCOC(=O)Cc1csc(NC(=O)CSc2nnc(C)n2C)n1`, the cell count in assay [1] worked out at 585. Moreover, the inhibition in assay [1] is 3.3% (inactive); in assay [3], -8.1% (inactive); in assay [7], -24.8% (inactive); in assay [8], -19.7% (inactive). Also, in assay [2], the inhibition of aggregation was 17.4% (inactive). Moreover, the nuclei count in assay [2] came to 101%; in assay [3] it was 108%. Moreover, the fluorescence slope in assay [4] is -0.448 (inactive). In assay [5], the NADPH fluorescence slope is -2.5e-05 (inactive). Further, the slope in assay [6] was 0.00393 (inactive).
For the molecule `CCCN(CC1CC1)C(=O)Nc1ccccc1C`, in assay [1], the cell count was determined as 693. Moreover, the inhibition in assay [1] was -11.6% (inactive); in assay [3] it was -32.9% (inactive); in assay [7], -4.1% (inactive); in assay [8], -19% (inactive). Further, the inhibition of aggregation in assay [2] is 9.8% (inactive). For the same molecule, the nuclei count was 101% in assay [2] and 103% in assay [3]. In addition, the fluorescence slope in assay [4] is -0.529 (inactive). Besides, the NADPH fluorescence slope in assay [5] was 3.7e-05 (inactive). The slope in assay [6] is 0.00657 (inactive).
As for `Cc1cccc(CN2CCC(CNC(=O)C3CCCN(S(=O)(=O)c4cnc[nH]4)C3)CC2)c1` (centres undefined), the cell count in assay [1] came out at 706. The inhibition in assay [1] was -12.2% (inactive); in assay [3], -61.1% (inactive); in assay [7], 18.8% (inactive); in assay [8], 27.2% (inactive). Further, the inhibition of aggregation in assay [2] is 10.2% (inactive). Also, the values for the nuclei count in assay [2] and in assay [3] were 106% and 125%, respectively. Moreover, in assay [4], the fluorescence slope was -0.518 (inactive). In addition, in assay [5], the NADPH fluorescence slope is -3.2e-05 (inactive). Besides, the slope in assay [6] was 0.0058 (inactive).
Consider `COc1ccc(Cl)cc1N1CC(c2nc3ccccc3[nH]2)CC1=O` (centres undefined), for which the cell count in assay [1] came to 542. Besides, the inhibition was 1.4% (inactive) in assay [1], 1.9% (inactive) in assay [3], 16.2% (inactive) in assay [7] and 16.9% (inactive) in assay [8]. In addition, in assay [2], the inhibition of aggregation is 2% (inactive). In addition, the nuclei count turned out to be 114% in assay [2] and 107% in assay [3]. In addition, the fluorescence slope in assay [4] is -0.607 (inactive). For the same molecule, the NADPH fluorescence slope in assay [5] is 6.8e-06 (inactive). For the same molecule, in assay [6], the slope was 0.00704 (inactive).
For `CCOC(=O)c1c(NC(=O)COC(=O)c2c(C)noc2C)sc2c1CCC2`, the cell count in assay [1] is 231. Moreover, the inhibition in assay [1] was 7.8% (inactive); in assay [3] it was -101% (inactive); in assay [7], 14.6% (inactive); in assay [8] it was 21.3% (inactive). In assay [2], the inhibition of aggregation was 29.9% (inactive). The nuclei count worked out at 103% in assay [2] and 109% in assay [3]. The fluorescence slope in assay [4] was -0.472 (inactive). Besides, the NADPH fluorescence slope in assay [5] is -1.1e-05 (inactive). For the same molecule, the slope in assay [6] was 0.0054 (inactive).
Turning to `CCOC(=O)C1=C(N)OC2=C(C(=O)CC(C)(C)C2)C1c1ccco1` (centres undefined), in assay [1], the cell count was 382. Besides, the inhibition in assay [1] is 1% (inactive); in assay [3] it was -61.3% (inactive); in assay [7] it was -0.305% (inactive); in assay [8] it was -16.2% (inactive). In addition, in assay [2], the inhibition of aggregation is -38.9% (inactive). Besides, the values for the nuclei count in assay [2] and in assay [3] were 104% and 110%, respectively. For the same molecule, the fluorescence slope in assay [4] was -0.566 (inactive). The NADPH fluorescence slope in assay [5] is 5.5e-05 (inactive). For the same molecule, the slope in assay [6] is 0.00621 (inactive).
